The record followed here is the supplement of paper PMC6953052.

The full ranking holds about 1,700 compounds; the median of “fraction of GFP-LC3-positive cells (≥5 vesicles/cell)” is about 0.058, and the highest 2% start at about 0.59. What follows is part of a selection rich in the highest values, with near analogues and random picks from the rest.

In the assay the test system is CbCln3 +/+ GFP-LC3 cerebellar neuronal cells. In words: fraction of GFP-LC3-positive cells (≥5 vesicles/cell); higher = more autophagosome accumulation. Summed up: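 Compound (~50 nL in DMSO) was pin-transferred in duplicate onto wild-type or mutant CbCln3 cerebellar cells stably expressing GFP-LC3, seeded at 2 × 10^3/well in 384-well plates, for 24 h at 33 °C. After fixation in 3.2% PFA, three fields per well were imaged at 10×. The value reported is the duplicate average of the fraction of cells meeting a vesicle-count threshold, with CellProfiler counting GFP-LC3 vesicles per cell and out-of-focus images excluded. Cells met the threshold at 5 or more vesicles.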
In the case of `CO[C@H]1/C=C/O[C@@]2(C)Oc3c(C)c(O)c4c(O)c(c(/C=N/N5CCN(C)CC5)c(O)c4c3C2=O)NC(=O)/C(C)=C\C=C\[C@H](C)[C@H](O)[C@@H](C)[C@@H](O)[C@@H](C)[C@H](OC(C)=O)[C@@H]1C` [Rifampicin], the “fraction of GFP-LC3-positive cells” value was 0.0415.
As for `C[C@]12CCC(=O)C=C1CC[C@@H]1[C@@H]2C(=O)C[C@@]2(C)[C@H]1CC[C@]2(O)C(=O)CO` [Cortisone], the figure is 0.0551.
The value for `CCCCCCCC/C=C/CCCCCCCCCCC(=O)O` [12(Z) Heneicosenoic acid] was 0.0354; that for `CCC1(c2ccccc2)C(=O)NCNC1=O` [Primidone] was 0.0329; that for `CC(C)Cn1c(=O)n(C)c(=O)c2[nH]cnc21` was 0.0399.
As for `CN1C(C(=O)Nc2ccccn2)=C(O)c2ccccc2S1(=O)=O` [piroxicam], the figure is 0.0598; as for `C[C@H](NCCc1ccc(O)cc1)[C@H](O)c1ccc(O)cc1.Cl` [Ritodrine hydrochloride], 0.0423; as for `CO[C@H]1C[C@@H]2CC[C@@H](C)[C@@](O)(O2)C(=O)C(=O)N2CCCC[C@H]2C(=O)O[C@H]([C@H](C)C[C@@H]2CC[C@@H](O)[C@H](OC)C2)CC(=O)[C@H](C)/C=C(\C)[C@@H](O)[C@@H](OC)C(=O)[C@H](C)C[C@H](C)/C=C/C=C/C=C/1C`, 0.0529.
Turning to `N#Cc1c(-c2ccccc2)no[n+]1[O-]` [Furoxan], the “fraction of GFP-LC3-positive cells” value was found to be 0.597.
The value for `COc1cc(CNC(=O)CCCC/C=C/C(C)C)ccc1O` [Capsaicin] was 0.0783; that for `Cc1cccc(Nc2ccncc2S(=O)(=O)NC(=O)NC(C)C)c1` [Torsemide] was 0.0886.
As for `CC(/C=C/C(=O)NO)=C\[C@@H](C)C(=O)c1ccc(N(C)C)cc1` [trichostatin-A], the figure is 0.799; as for `CN(C)N=Nc1[nH]cnc1C(N)=O` [Dacarbazine], 0.0174.
As for `CC/C=C\C/C=C\C/C=C\C/C=C\C=C\C(O)CCCC(=O)O` (racemic), the figure is 0.07; as for `Cc1ccc(S(=O)(=O)N[C@@H](Cc2ccccc2)C(=O)CCl)cc1`, 0.315; as for `CCCCNC(=O)NS(=O)(=O)c1ccc(C)cc1` [Tolbutamide], 0.0602.
For `Cc1ccc(S(=O)(=O)N[C@@H](Cc2ccccc2)C(=O)CCl)cc1` [Tosyl-Phe-CMK (TPCK)], the “fraction of GFP-LC3-positive cells” value came to 0.744.
Take `CCCCNC(=O)NS(=O)(=O)c1ccc(C)cc1`: the “fraction of GFP-LC3-positive cells” value was 0.046.
For `O=C(O)c1ccccc1OP(=O)(O)O` [Fosfosal], the “fraction of GFP-LC3-positive cells” value was 0.0551.
The value for `O[C@H]1[C@H]2c3cc4c(cc3CN3CCC(=C[C@@H]1O)[C@H]23)OCO4` [Lycorine] was 0.424; that for `CC(=O)CC(c1ccc([N+](=O)[O-])cc1)c1c(O)c2ccccc2oc1=O` (centres undefined) [Acenocoumarol] was 0.0753.
Take `CCCCC/C=C\C/C=C\C/C=C\C=C\C1CCCC(=O)O1` (racemic) [(±)5-HETE Lactone]: the “fraction of GFP-LC3-positive cells” value came to 0.0775.
As for `CCCCNc1ccc(C(=O)OCCOCCOCCOCCOCCOCCOCCOCCOCCOC)cc1` [Benzonatate], the figure is 0.0604; as for `CCCCCCCCCCCCCCCCOCC(CO)OC(C)=O` (centres undefined), 0.0373; as for `CCCCCCCCCCCCCCCCOCC(CO)OC(C)=O` (centres undefined) [1-Hexadecyl-2-O-acetyl-glycerol], 0.076.
The value for `CCN(CC)CCNC(=O)COc1ccc(OC)cc1.Cl` [Mefexamide hydrochloride] was 0.0712.
The value for `CC1=C(/C=C/C(C)=C/C=C/C(C)=C/C(=O)O)C(C)(C)CCC1` [Retinoic acid, all trans] was 0.0413.
For `CC1=C(/C=C/C(C)=C/C=C/C(C)=C/C(=O)O)C(C)(C)CCC1`, the “fraction of GFP-LC3-positive cells” value turned out to be 0.0875.
Regarding `O=C(CCCCC(=O)Nc1c(I)cc(I)c(C(=O)O)c1I)Nc1c(I)cc(I)c(C(=O)O)c1I` [Iodipamide], the “fraction of GFP-LC3-positive cells” value was found to be 0.064.
For the compound `CCCCC[C@H](O)/C=C/[C@H]1C(=O)C[C@H](O)[C@@H]1C/C=C\CCCC(=O)O` [Prostaglandin D2], the “fraction of GFP-LC3-positive cells” value came to 0.0347.
As to `CCCCC[C@H](O)/C=C/[C@H]1C(=O)C[C@H](O)[C@@H]1C/C=C\CCCC(=O)O`, the “fraction of GFP-LC3-positive cells” value is 0.0396.
With `Cc1ccc2c(c1)C(=O)C1(O)CCN(c3ccccc3)C1=N2` (centres undefined) [Blebbistatin], the “fraction of GFP-LC3-positive cells” value is 0.0372.
Regarding `CC(=O)S[C@@H]1CC2=CC(=O)CC[C@]2(C)[C@H]2CC[C@@]3(C)[C@@H](CC[C@@]34CCC(=O)O4)[C@H]12` [Spironolactone], the “fraction of GFP-LC3-positive cells” value is 0.0439.
For `CCCCCCCC/C=C\C/C=C\C/C=C\CCCC(=O)O`, the “fraction of GFP-LC3-positive cells” value turned out to be 0.0292.
Take `CCCCCCCC/C=C\C/C=C\C/C=C\CCCC(=O)O` [Mead acid (20:3 n-9)]: the “fraction of GFP-LC3-positive cells” value amounted to 0.0545.
As to `N/C(=N\C(=O)c1nc(Cl)c(N)nc1N)NCc1ccccc1`, the “fraction of GFP-LC3-positive cells” value stood at 0.0546.
In the case of `N/C(=N\C(=O)c1nc(Cl)c(N)nc1N)NCc1ccc(Cl)cc1Cl`, the “fraction of GFP-LC3-positive cells” value amounted to 0.6.
Regarding `Cl.N/C(=N\C(=O)c1nc(Cl)c(N)nc1N)NCc1ccccc1` [Benzamil hydrochloride], the “fraction of GFP-LC3-positive cells” value was found to be 0.0345.
As for `CC(N/C(=N\C#N)Nc1ccncc1)C(C)(C)C` (centres undefined) [Pinacidil], the figure is 0.0274.
Regarding `CCN(CC)CCCCCCCCOC(=O)c1cc(OC)c(OC)c(OC)c1`, the “fraction of GFP-LC3-positive cells” value was 0.0457.
As to `CN1CCC(=C2c3ccccc3Sc3ccccc32)CC1.O=C(O)/C=C\C(=O)O` [Pimethixene maleate], the “fraction of GFP-LC3-positive cells” value amounted to 0.0718.
As for `c1ccc(CN(CCN(Cc2ccccn2)Cc2ccccn2)Cc2ccccn2)nc1`, the figure is 0.755; as for `CN(C)CCN(Cc1ccc(Cl)cc1)c1ccccn1.Cl` [Chloropyramine hydrochloride], 0.056.
Consider `CNCCc1ccccn1.CS(=O)(=O)O.CS(=O)(=O)O` [Betahistine mesylate], for which the “fraction of GFP-LC3-positive cells” value came to 0.0666.
The value for `CC(C)(Sc1cc(C(C)(C)C)c(O)c(C(C)(C)C)c1)Sc1cc(C(C)(C)C)c(O)c(C(C)(C)C)c1` [Probucol] was 0.0472; that for `COc1cc2ccc(=O)oc2cc1O` [Scopoletin] was 0.0458; that for `CCOC(=O)Oc1c(OC)cc(C(=O)O[C@@H]2C[C@@H]3CN4CCc5c([nH]c6cc(OC)ccc56)[C@H]4C[C@@H]3[C@H](C(=O)OC)[C@H]2OC)cc1OC` [Syrosingopine] was 0.251.
The value for `CCn1cc(C(=O)O)c(=O)c2cc(F)c(N3CCNCC3)nc21` [Enoxacin] was 0.045; that for `Cc1cc2ncc(-c3ccccc3)nc2cc1C` was 0.0688.
As for `O=C(O)CNC(=O)C(CS)Cc1ccccc1` (centres undefined), the figure is 0.0651; as for `O=C(O)CNC(=O)C(CS)Cc1ccccc1` (centres undefined) [Thiorphan], 0.0564; as for `COc1cccc2c1C(=O)c1c(O)c3c(c(O)c1C2=O)C[C@@](O)(C(=O)CO)C[C@@H]3O[C@H]1C[C@H](N)[C@H](O)[C@H](C)O1.Cl` [doxorubicin], 0.608.
Regarding `COc1cccc2c1C(=O)c1c(O)c3c(c(O)c1C2=O)C[C@@](O)(C(=O)CO)C[C@@H]3O[C@H]1C[C@H](N)[C@H](O)[C@H](C)O1.Cl` [Doxorubicin hydrochloride], the “fraction of GFP-LC3-positive cells” value was found to be 0.482.
Take `COc1cccc2c1C(=O)c1c(O)c3c(c(O)c1C2=O)C[C@@](O)(C(C)=O)C[C@@H]3O[C@H]1C[C@H](N)[C@H](O)[C@H](C)O1.Cl` [Daunorubicin hydrochloride]: the “fraction of GFP-LC3-positive cells” value was 0.568.
The value for `CC[N+](CC)(CC)CC(=O)Nc1c(C)cccc1C.[Br-]` was 0.0348; that for `CC(C)N1CCN(c2ccc(OC[C@H]3CO[C@](Cn4cncn4)(c4ccc(Cl)cc4Cl)O3)cc2)CC1` [Terconazole] was 0.0686.
As for `O=C(O)c1ccc2nc(-c3ccccc3)c(-c3ccccc3)nc2c1`, the figure is 0.0605; as for `c1ccc2c(Cc3c[nH]c4ccccc34)c[nH]c2c1`, 0.0651.
The value for `c1ccc2c(Cc3c[nH]c4ccccc34)c[nH]c2c1` [Diindolylmethane] was 0.0761; that for `Nc1nc(=O)c2c([nH]1)NCC(CNc1ccc(C(=O)N[C@@H](CCC(=O)[O-])C(=O)[O-])cc1)N2C=O.[Ca+2]` (some centres undefined) [Folinic acid calcium salt] was 0.0553.
In the case of `CC[C@H]1[C@@H]2C=C[C@@H]3[C@H]4C/C=C\C(=O)NCCC[C@@H]5NC(=O)C(=C5O)C(=O)CC[C@@H]4C[C@@H]3[C@H]2C[C@H]1C` [Ikarugamyin], the “fraction of GFP-LC3-positive cells” value was found to be 0.69.
As to `CC1=C(C(=O)O)N2C(=O)[C@@H](NC(=O)[C@H](N)c3ccccc3)[C@H]2SC1.O` [Cephalexin monohydrate], the “fraction of GFP-LC3-positive cells” value came to 0.0422.
As for `OC[C@H]1NC[C@H](O)[C@@H](O)[C@@H]1O` [deoxynorjrimycin(1)], the figure is 0.0354.
The value for `O=C(O)c1cc(-c2ccc(F)cc2F)ccc1O` [Diflunisal] was 0.0501.
